Results filed as inconclusive are left out. The source made the active and inactive calls. Unless noted, calls come from the whole dose curve.
How the values were obtained:
[1] = molecular target: Estrogen receptor (Homo sapiens) (UniProt P03372); experiment: qHTS assay for small molecule antagonists of estrogen receptor alpha signaling (AID 588513; active = well fitted curve in the direction sought with a large enough effect in the signal ratio, with a control signal flat, not every such curve was filed as active; the % refers to the signal ratio; note: % is set by controls: 0 for no effect and ±100 for the full control effect); conditions: ER-alpha-UAS-bla HEK293, beta-lactamase ratio, antagonist mode; series mostly up to 76.9 µM
Outline: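 Beta-lactamase reporter, antagonist mode, HEK 293 GripTite cells; 0.5nM E2 stimulus, 18 h, 37 C; CCF4 dye 2 h RT; fluorescence. IC50 and efficacy from Hill fits, normalized to E2 and DMSO.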

[2] = molecular target: Estrogen receptor (Homo sapiens) (UniProt P03372); experiment: qHTS assay for small molecule agonists of estrogen receptor alpha signaling (AID 588514); conditions: ER-alpha-UAS-bla HEK293, beta-lactamase ratio, 18 h; series mostly up to 76.8 µM;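 note: 0% = vehicle only and 100% = reference agonist; nearly all actives have a fitted effect of over 70% in size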
Outline: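 Cells were plated at 5000/well, incubated 4 hrs at 37 C, dosed with compound titration series, incubated 18 hrs at 37 C, loaded with CCF4 dye for 2 hrs at RT, then fluorescence was read.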

[3] = molecular target: Vitamin D3 receptor (Homo sapiens) (UniProt P11473); experiment: qHTS assay for small molecule antagonists of vitamin D receptor signaling (AID 588541); conditions: HEK293T VDR-UAS-bla, beta-lactamase ratio, antagonist mode; series mostly up to 76.7 µM;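 note: receptor activated by calcitriol during compound treatment; % is set by controls: 0 for no effect and ±100 for the full control effect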
Outline: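 Antagonist-mode beta-lactamase reporter assay: HEK293T VDR-UAS-bla cells were exposed to titrated compound alongside 1-alpha,25-dihydroxyvitamin D3 at 3 nM final for 16 h. Values were normalized to the 50 nM agonist control and DMSO basal, with IC50 and efficacy from Hill equation fits.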

[4] = molecular target: Vitamin D3 receptor (Homo sapiens) (UniProt P11473); experiment: qHTS assay for small molecule agonists of vitamin D receptor signaling (AID 588543); conditions: HEK293T VDR-UAS-bla, beta-lactamase ratio, 16 h; series mostly up to 76.8 µM;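 note: 0% = DMSO basal and 100% = reference agonist control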
Outline: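 β-lactamase reporter, VDR-UAS-bla HEK293T, agonist mode. Cells plated 5 h at 37 °C, compound titration 16 h at 37 °C, CCF4 dye 2 h RT, ratio 460/530 nm. Hill fit → EC50, efficacy vs 50 nM 1α,25-(OH)2D3.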

[5] = qHTS assay for small molecule agonists of retinoid X receptor alpha signaling (AID 588544); conditions: HEK293T RXRa-UAS-bla, beta-lactamase reporter, 18 h; 530 nm emission;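 for activation: 0% = DMSO basal wells and 100% = reference agonist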
[6] = molecular target: Retinoic acid receptor RXR-alpha (Homo sapiens) (UniProt P19793); experiment: as above; conditions: HEK293T RXRa-UAS-bla, beta-lactamase reporter, 18 h; series mostly up to 76.7 µM
[7] = molecular target: Thyroid hormone receptor beta (Homo sapiens) (UniProt P10828); experiment: qHTS assay for small molecule agonists of thyroid hormone receptor beta signaling (AID 588545); conditions: TR-UAS-bla GripTite HEK 293, beta-lactamase ratio, agonist mode, 18 h; series mostly up to 76.7 µM;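 note: 0% = DMSO only and 100% = 10 nM T3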
Outline: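 TR-UAS-bla-GripTite HEK 293 cells in medium with 2% charcoal/dextran FBS, 0.1 mM NEAA and 1 mM sodium pyruvate were treated with titrated compounds for 18 hrs at 37 C. Beta-lactamase reporter was read with CCF4 dye (ex 405, em 460/530 nm); EC50 from Hill fits.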

[8] = qHTS assay for small molecule antagonists of retinoid X receptor alpha signaling (AID 588546; active = well fitted inhibition curve with a large enough effect in the signal ratio, with a control signal flat, not every such curve was filed as active; the % refers to the signal ratio;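 note: cells stimulated with 9-cis-retinoic acid as agonist; % is set by controls: 0 for no effect and ±100 for the full control effect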); conditions: HEK293T RXRa-UAS-bla, beta-lactamase ratio, antagonist mode; measured here: W530 green channel, cytotoxicity proxy
Outline: (§1)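 Beta-lactamase reporter inhibition, read as CCF4 fluorescence ratio (ex 405, em 460/530 nm) after 2 h at RT. HEK293T UAS-bla cells, 2500/well, were stimulated with 9-cis-RA at 500 or 100 nM final alongside test compound for 18 h at 37 C.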

[9] = molecular target: Retinoic acid receptor RXR-alpha (Homo sapiens) (UniProt P19793); experiment: as above; conditions: HEK293T RXRa-UAS-bla, beta-lactamase ratio, antagonist mode
Outline: as §1

[10] = molecular target: Thyroid hormone receptor beta (Homo sapiens) (UniProt P10828); experiment: qHTS assay for small molecule antagonists of thyroid hormone receptor beta signaling (AID 588547; active = well fitted inhibition curve with a large enough effect in the signal ratio, with a control signal flat, not every such curve was filed as active; the % refers to the signal ratio;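 note: cells stimulated with 0.4 nM T3 agonist during compound exposure; % is set by controls: 0 for no effect and ±100 for the full control effect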); conditions: TR-UAS-bla HEK293, beta-lactamase ratio, antagonist mode, 18 h
Outline: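 Inhibition of T3-driven (0.4nM final) beta-lactamase reporter activity was measured over 0.59 nM to 92 uM compound after 18 h at 37 C. The cells were GripTite HEK293 TR-UAS-bla in charcoal/dextran-stripped serum, with CCF4 ratio read-out and IC50 from Hill fits.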

[11] = qHTS assay for small molecule activators of the p53 signaling pathway (AID 651743; active = well fitted activation curve with a large enough effect in the signal ratio, not every such curve was filed as active; the % refers to the signal ratio; note: % of control where 0% means no effect); conditions: HCT-116 p53RE-bla, beta-lactamase FRET ratio, 16 h; activation: stronger effect = higher value
Outline: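 Read-out is fluorescence intensity from the LiveBLAzer B/G FRET substrate, added for 2 hours at room temperature after HCT-116 p53RE-bla cells had been incubated with compounds for 16 hours at 37 C.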

[12] = molecular target: Peroxisome proliferator-activated receptor alpha (Homo sapiens) (UniProt Q07869); experiment: qHTS assay for small molecule agonists of the peroxisome proliferator-activated receptor alpha (PPARalpha) signaling pathway (AID 651778; active = well fitted curve in the direction sought with a large enough effect; an effect the other way counts as inactive or inconclusive; note: % of control where 0% means no effect); conditions: PathHunter PPARalpha complementation, chemiluminescence, 6 h; max response: stronger effect = higher value
Outline: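 Chemiluminescence from complemented enzyme reported PPARalpha activation in cells after 6 hr of compound treatment at 37 C. The detection reagent was incubated for 60 min at room temperature, and compounds were scored as agonists.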

[13] = qHTS assay for small molecule agonists of the antioxidant response element (ARE) signaling pathway measured by Nrf2-dependant transcriptional activity (AID 720636; active = well fitted curve in the direction sought with a large enough effect in the repeat runs; an effect the other way counts as inactive or inconclusive;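 note: HepG2 cells with an ARE-driven luciferase reporter; % of control where 0% means no effect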); conditions: ARE-luc HepG2, Nrf2 luciferase reporter, 16 h; series mostly up to 92.4 µM
Outline: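 In HepG2 cells engineered with an Nrf2-responsive luciferase gene, ARE induction was quantified as luminescence after 16 hr compound treatment at 37 C.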

[14] = qHTS assay for small molecule agonists of the antioxidant response element (ARE) signaling pathway measured by Nrf2-dependant transcriptional activity - cell viability counter screen (AID 720653; active = well fitted curve in the direction sought with a large enough effect in the repeat runs; an effect the other way counts as inactive or inconclusive; note: % is set by controls: 0 for no effect and ±100 for the full control effect); conditions: ARE-bla HepG2 viability, CellTiter-Glo ATP luminescence, 16 h; max response: stronger effect = lower value
Outline: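 Cytotoxicity counter screen: intracellular ATP quantified by CellTiter-Glo luminescence in the same ARE-bla HepG2 plates, after 16 h compound exposure and a 2 h beta-lactamase substrate step.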

[15] = qHTS assay for cell viability of HEK293 cells (AID 743288; active = well fitted curve in the direction sought with a large enough effect; an effect the other way counts as inactive or inconclusive; note: % is set by controls: 0 for no effect and ±100 for the full control effect; nearly all actives have a fitted effect of over 50% in size); conditions: ATP luminescence (CellTiter-Glo), 18 h; max response: stronger effect = lower value
Outline: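 Environmental chemicals tested in qHTS format against parental HEK293 cells; 18 h treatment, 37 C; read-out ATP luminescence (CellTiter-Glo), 30 min RT development.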

[16] = qHTS assay for cell viability of the p53RE-bla HCT-116 cell line (AID 743292; active = well fitted curve in the direction sought with a large enough effect; an effect the other way counts as inactive or inconclusive; note: % is set by controls: 0 for no effect and ±100 for the full control effect; nearly all actives have a fitted effect of over 55% in size); conditions: p53RE-bla HCT-116 viability, ATP luminescence, 16 h; series mostly up to 95 µM
Outline: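 Intracellular ATP of p53RE-bla HCT-116 cells measured by luciferase luminescence following 16 h compound incubation at 37 C; DMSO-only wells served as vehicle controls.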

[17] = molecular target: Nuclear receptor subfamily 1 group I member 2 (Rattus norvegicus) (UniProt Q9R1A7); experiment: qHTS assay for small molecule activators of the rat pregnane X receptor (rPXR) signaling pathway (AID 651751; call rule not given here; note: 0% is about no effect); conditions: rPXR reporter cells, luciferase (One-Glo), 24 h
[18] = qHTS assay for small molecule antagonists of peroxisome proliferator-activated receptor delta signaling (AID 588535); conditions: HEK293T PPARd-UAS-bla, beta-lactamase FRET ratio, 18 h; 460 nm channel;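 note: cells co-treated with a PPAR-delta agonist as stimulator during compound exposure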
Outline: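 HEK293T PPAR-delta-UAS-bla cells, 4000/well, 2% charcoal/dextran FBS; 5 h 37 C; cpd titration; 18 h 37 C; CCF4 2 h RT; FI 460/530 nm; Hill fit → IC50, efficacy.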

[19] = qHTS assay for small molecule activators of the human pregnane X receptor (PXR) signaling pathway (AID 720659; call rule not given here; note: 0% is about no effect); conditions: DPX-2 HepG2 CYP3A4-luciferase, 24 h; series mostly up to 92.3 µM
[20] = qHTS assay for environmental chemicals that activate the Aryl hydrocarbon Receptor (AhR) signaling pathway (AID 651777; active = well fitted curve in the direction sought with a large enough effect; an effect the other way counts as inactive or inconclusive; note: % of control where 0% means no effect; nearly all actives have a fitted effect of over 15% in size); conditions: 1A2-DRE human hepatoma cells, luciferase, 24 h; activation: stronger effect = higher value
Outline: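 Measured luciferase activity, read 30 min after One-Glo addition at room temperature, from human hepatoma cells bearing a dioxin response element–CYP1A2 promoter reporter and exposed to compound for 24 hr at 37 C.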

Thyroid hormone receptor beta (Homo sapiens), sequence (P10828 whole entry, looked up): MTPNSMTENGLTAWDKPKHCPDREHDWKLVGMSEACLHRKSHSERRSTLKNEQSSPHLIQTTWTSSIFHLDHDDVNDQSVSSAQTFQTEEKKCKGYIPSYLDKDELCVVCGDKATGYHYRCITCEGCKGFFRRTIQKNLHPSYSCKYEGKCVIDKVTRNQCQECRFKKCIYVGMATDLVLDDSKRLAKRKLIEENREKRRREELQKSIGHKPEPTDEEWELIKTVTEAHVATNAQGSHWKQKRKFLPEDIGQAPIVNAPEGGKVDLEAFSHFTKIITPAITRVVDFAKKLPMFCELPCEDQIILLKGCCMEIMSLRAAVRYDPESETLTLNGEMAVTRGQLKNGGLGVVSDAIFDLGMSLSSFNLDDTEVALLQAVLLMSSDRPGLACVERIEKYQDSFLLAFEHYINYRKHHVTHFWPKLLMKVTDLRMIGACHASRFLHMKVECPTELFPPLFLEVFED
Estrogen receptor (Homo sapiens), sequence (P03372 whole entry, looked up): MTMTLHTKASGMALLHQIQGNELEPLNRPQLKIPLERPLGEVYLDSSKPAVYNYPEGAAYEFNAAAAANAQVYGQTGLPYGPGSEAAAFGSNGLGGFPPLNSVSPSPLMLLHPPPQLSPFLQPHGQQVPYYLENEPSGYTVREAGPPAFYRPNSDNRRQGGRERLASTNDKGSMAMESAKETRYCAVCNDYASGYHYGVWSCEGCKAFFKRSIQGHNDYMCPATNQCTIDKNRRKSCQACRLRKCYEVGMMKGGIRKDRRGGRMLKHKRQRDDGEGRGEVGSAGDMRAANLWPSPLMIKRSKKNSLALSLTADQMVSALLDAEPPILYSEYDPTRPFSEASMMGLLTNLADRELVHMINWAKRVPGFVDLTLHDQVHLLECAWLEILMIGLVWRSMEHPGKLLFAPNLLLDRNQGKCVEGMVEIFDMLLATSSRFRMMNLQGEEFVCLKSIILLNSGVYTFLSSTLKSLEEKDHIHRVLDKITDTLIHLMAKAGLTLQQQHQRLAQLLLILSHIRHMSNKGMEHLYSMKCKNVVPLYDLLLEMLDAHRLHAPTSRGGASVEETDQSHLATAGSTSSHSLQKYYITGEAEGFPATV
Retinoic acid receptor RXR-alpha (Homo sapiens), sequence (P19793 whole entry, looked up): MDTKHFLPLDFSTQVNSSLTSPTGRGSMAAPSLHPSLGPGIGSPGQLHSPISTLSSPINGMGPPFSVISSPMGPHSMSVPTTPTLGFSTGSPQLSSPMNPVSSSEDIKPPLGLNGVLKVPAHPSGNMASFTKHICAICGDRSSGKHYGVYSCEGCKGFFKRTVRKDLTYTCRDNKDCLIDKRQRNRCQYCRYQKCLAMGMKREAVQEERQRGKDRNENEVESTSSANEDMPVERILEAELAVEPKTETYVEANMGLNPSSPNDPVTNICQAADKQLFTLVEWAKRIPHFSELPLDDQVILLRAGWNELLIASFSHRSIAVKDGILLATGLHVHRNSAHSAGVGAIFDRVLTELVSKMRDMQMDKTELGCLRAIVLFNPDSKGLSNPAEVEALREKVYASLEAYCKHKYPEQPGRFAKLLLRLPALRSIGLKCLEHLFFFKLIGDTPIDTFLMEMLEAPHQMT
Peroxisome proliferator-activated receptor alpha (Homo sapiens), sequence (Q07869 whole entry, looked up): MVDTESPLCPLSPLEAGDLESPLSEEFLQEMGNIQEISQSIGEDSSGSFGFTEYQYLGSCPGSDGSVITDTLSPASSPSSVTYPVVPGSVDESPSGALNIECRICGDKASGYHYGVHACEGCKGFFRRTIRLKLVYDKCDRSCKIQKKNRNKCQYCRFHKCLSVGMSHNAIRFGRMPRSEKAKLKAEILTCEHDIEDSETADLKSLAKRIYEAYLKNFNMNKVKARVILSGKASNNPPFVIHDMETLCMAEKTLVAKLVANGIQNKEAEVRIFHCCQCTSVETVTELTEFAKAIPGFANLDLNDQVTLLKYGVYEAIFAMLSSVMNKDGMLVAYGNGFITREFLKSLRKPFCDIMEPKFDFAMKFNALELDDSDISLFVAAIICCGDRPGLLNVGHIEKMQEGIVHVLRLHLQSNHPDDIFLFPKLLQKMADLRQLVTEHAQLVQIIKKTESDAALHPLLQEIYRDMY
Nuclear receptor subfamily 1 group I member 2 (Rattus norvegicus), sequence (Q9R1A7 whole entry, looked up): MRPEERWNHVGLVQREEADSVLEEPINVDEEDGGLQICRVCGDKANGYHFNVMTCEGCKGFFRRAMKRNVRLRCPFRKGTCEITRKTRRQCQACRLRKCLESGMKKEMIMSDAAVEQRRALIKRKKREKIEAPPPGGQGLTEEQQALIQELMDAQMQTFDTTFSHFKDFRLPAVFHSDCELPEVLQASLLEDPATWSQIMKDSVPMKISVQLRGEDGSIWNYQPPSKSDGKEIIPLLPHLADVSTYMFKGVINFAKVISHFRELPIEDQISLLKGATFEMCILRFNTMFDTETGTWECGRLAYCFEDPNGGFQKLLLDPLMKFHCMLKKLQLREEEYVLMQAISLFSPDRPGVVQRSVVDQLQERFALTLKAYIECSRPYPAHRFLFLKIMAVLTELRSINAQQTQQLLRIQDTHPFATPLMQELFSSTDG
Vitamin D3 receptor (Homo sapiens), sequence (P11473 whole entry, looked up): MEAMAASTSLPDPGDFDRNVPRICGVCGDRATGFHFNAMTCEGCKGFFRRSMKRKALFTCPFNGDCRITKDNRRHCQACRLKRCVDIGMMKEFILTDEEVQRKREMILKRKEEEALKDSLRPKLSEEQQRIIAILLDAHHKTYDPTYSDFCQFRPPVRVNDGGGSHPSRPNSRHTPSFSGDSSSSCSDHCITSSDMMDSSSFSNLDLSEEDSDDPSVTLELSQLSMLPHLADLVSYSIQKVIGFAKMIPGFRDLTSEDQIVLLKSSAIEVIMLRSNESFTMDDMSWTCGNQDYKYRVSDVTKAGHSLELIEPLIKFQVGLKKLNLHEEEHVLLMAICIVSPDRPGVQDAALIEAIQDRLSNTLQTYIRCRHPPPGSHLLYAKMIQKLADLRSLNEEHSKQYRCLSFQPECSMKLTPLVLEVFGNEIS

O=C(O)c1ccc2c(c1)C(=O)OC2=O
-9.87%: max response [5]
inactive: Potency [1] | Potency [2] | Potency [3] | outcome [4] | Potency [6] | Potency [7] | max response [9] -0.339% | activity change % (negative = inhibition) [10] 1.57% | activation [11] -0.551% | max response [12] -0.399% | Potency [13] | max response [14] -5.37% | max response [15] -7.11% | Potency [16] | max response [17] 0.711%
-2.35%: max response [8]

O=C(OCCOCCOC(=O)c1ccccc1)c1ccccc1
-7.11%: max response [8]
59.9%: max response [18]
inactive: Potency [1] | Potency [2] | Potency [3] | outcome [4] | Potency [6] | Potency [7] | max response [9] 4.89% | activity change % (negative = inhibition) [10] 0.94% | activation [11] 0.877% | max response [12] -0.375% | max response [14] -6.77% | max response [15] -9.08% | Potency [16] | max response [17] 2.6% | outcome [19]
-16.7%: max response [5]

CCCCOC(=O)/C=C\C(=O)OCCCC
inactive: Potency [1] | Potency [2] | Potency [3] | Potency [6] | Potency [7] | max response [9] 8.44% | activity change % (negative = inhibition) [10] 17.7% | activation [20] 0.228% | max response [12] -0.617% | Potency [13] | max response [14] 14% | max response [15] -1.23% | Potency [16] | max response [17] 0.138% | outcome [19]
-15%: max response [5]
-0.0728%: max response [8]

CCCCC(CC)C(=O)OCCOCCOCCOC(=O)C(CC)CCCC (configuration not stated)
37.3%: max response [18]
inactive: Potency [1] | Potency [2] | Potency [3] | outcome [4] | Potency [6] | max response [9] -7.08% | activity change % (negative = inhibition) [10] 12.7% | max response [12] 0.387% | Potency [13] | max response [14] 1.57% | max response [15] -11.7% | Potency [16] | max response [17] 4.7% | outcome [19]
18.8%: max response [5]
-5.42%: max response [8]

CCOC(=O)C1=NN(c2ccc(Cl)cc2Cl)C(C)(C(=O)OCC)C1 (configuration not stated)
inactive: Potency [1] | Potency [2] | Potency [3] | outcome [4] | Potency [6] | Potency [7] | activation [11] -4.17% | activation [20] -3.22% | max response [12] 0.459% | Potency [13] | max response [14] 0.425% | max response [15] -23.5% | Potency [16] | max response [17] -0.641%
-4.87%: max response [5]

CCCCCCCCCCCCCCCCCC(N)=O
inactive: Potency [1] | Potency [2] | outcome [4] | Potency [7] | activity change % (negative = inhibition) [10] -14.9% | activation [11] 0.913% | activation [20] -1.31% | Potency [13] | max response [14] 5.14% | max response [15] -6.14% | Potency [16] | max response [17] 4.74% | outcome [19]
51.4%: max response [18]

CCCCCCCCCCCCCCC(=O)OC
inactive: Potency [1] | Potency [2] | Potency [3] | outcome [4] | Potency [6] | max response [9] 8.47% | activation [20] -1.03% | max response [12] -0.882% | max response [14] -2.69% | max response [15] -7.2% | Potency [16] | max response [17] -2.84% | outcome [19]
-9.41%: max response [8]
-7.18%: max response [18]
2.13%: max response [5]

CCCCCCCCCCCO
inactive: Potency [1] | Potency [2] | Potency [3] | outcome [4] | Potency [6] | activity change % (negative = inhibition) [10] 9.58% | activation [11] 1.01% | activation [20] -0.0375% | max response [12] 1.65% | Potency [13] | max response [14] 3.39% | max response [15] 4.45% | Potency [16] | max response [17] 2%
-7.63%: max response [18]
-10.8%: max response [5]

CC(=O)/C=C/C1C(C)=CCCC1(C)C (configuration not stated)
-18.3%: max response [18]
inactive: Potency [1] | Potency [2] | outcome [4] | Potency [6] | Potency [7] | max response [9] -10.8% | activity change % (negative = inhibition) [10] 5.94% | activation [11] -1.49% | activation [20] 0.579% | max response [12] -0.682% | Potency [13] | max response [14] 1.13% | max response [15] -13.5% | Potency [16] | max response [17] 8.79%
0.774%: max response [5]
1.01%: max response [8]

CC(C)Cc1c(C(=O)O)c(C(F)F)nc(C(F)(F)F)c1C1=NCCS1
-17.4%: max response [5]
45.9%: max response [18]
-0.767%: max response [8]
inactive: Potency [1] | Potency [2] | Potency [3] | outcome [4] | Potency [6] | Potency [7] | max response [9] 6.24% | activity change % (negative = inhibition) [10] -21.3% | activation [11] -1.35% | activation [20] -4.01% | max response [12] -0.845% | Potency [13] | max response [14] 3.82% | max response [15] -5.4% | Potency [16] | max response [17] -2.45%

CC(C)O.CC(C)O.CC(C)O.CC(C)O.[Ti]
-4.69%: max response [8]
inactive: Potency [1] | Potency [2] | Potency [3] | outcome [4] | Potency [6] | Potency [7] | max response [9] 1.54% | activity change % (negative = inhibition) [10] -6.47% | activation [20] 0.139% | max response [12] -0.904% | Potency [13] | max response [14] -1.55% | max response [15] -10.9% | Potency [16] | max response [17] -0.917% | outcome [19]
-22.2%: max response [5]
-8.01%: max response [18]

CCCCNS(=O)(=O)c1ccccc1
inactive: Potency [1] | Potency [2] | Potency [3] | outcome [4] | Potency [7] | max response [9] 5.33% | activity change % (negative = inhibition) [10] -5.57% | activation [11] 0.183% | activation [20] 0.36% | Potency [13] | max response [14] -8.48% | max response [15] -3.87% | Potency [16] | max response [17] -0.0697% | outcome [19]
-16.3%: max response [8]
